Out of some 420,000 compounds screened, about 64,000 (15%) were called active. Another 27% or so got no clear call; they are omitted. The call rests on the fitted dose curve; in most records, active means well fitted inhibition curve with a large enough effect; inconclusive means small, poorly fitted or top-dose-only effect; inactive means flat fitted curve, though single readings scatter. Not all results are given here. Entries that show only a call come without a potency.
Potency means the concentration at half of the fitted maximal effect.

The assay in a line: qHTS for Inhibitors of human tyrosyl-DNA phosphodiesterase 1 (TDP1): qHTS in cells in absence of CPT. Further: nearly all actives have a fitted effect of over 55% in size. The following applies: DT40 Tdp1-/- hTDP1 cells, no CPT, ATP luminescence, 48 h; activity change, negative = growth inhibition: at 46.2 µM (top of the series). In a few lines:
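Cells were dispensed at 400 per well, compounds added by pin tool, plates incubated ≥48 hr at 37 °C, then CellTiter-Glo added for 30 min at room temperature before luminescence reading. Line: DT40 Tdp1-/- complemented with hTDP1; camptothecin omitted.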
For orientation: Quantitative high-throughput screening tests each substance at several concentrations.
Consider `O=C(COC(=O)c1cc2c(s1)CCCC2)NCc1ccccc1Cl`, for which the Potency result is “inactive”. With `Cc1nc2ccccn2c(=O)c1NC(=O)c1c(F)cccc1F`, the Potency entry was “inactive”.

As for `CC(=O)C1C(c2ccc(Cl)cc2)c2c(n[nH]c2C)CC1(C)O` (configuration not stated), the Potency result was “inactive”. Then `COc1ccc(C)cc1NC(=O)CCCN1C(=O)NC(C)(C)C1=O`, with “inactive”.

Consider `O=c1cc(O)c(-c2cccc(C(F)(F)F)c2)c(Cl)[nH]1`, for which the Potency result is “inactive”. Consider `CN1C(=O)CC(c2ccccc2)C1=O` (configuration not stated), for which the Potency entry is “inactive”. For `COc1cccc(CNC(=O)c2ccc3c(c2)sc2nc(-c4cccc(OC)c4)cn23)c1`, the Potency is 4.11 µM (active). Then `COCCNC(=S)Nc1cc(S(=O)(=O)N2CCOCC2)ccc1N1CCCCC1`, with 16.4 µM (active); and `CC(C)c1ccc(/C=C/C(=O)NCCCN2CCOCC2)cc1`, with 20.6 µM (active). As for `OCCNc1ncnc2oc(-c3ccco3)c(-c3ccco3)c12`, the Potency is 20 µM (active). As for `Cc1c(C(=O)Nc2cccc(Cl)c2)cn2c(nc3ccccc32)c1C#N`, the Potency was 11.6 µM (active). As for `NC(=S)c1ccc(C(N)=S)o1`, the Potency entry is “inactive”. In the case of `C#CC(C)(C)NC(=O)CSc1nc2c(c(=O)n(C)c(=O)n2C)n1CCCC`, the Potency result is “inactive”. The result for `CCN1CCN(C(=O)N[C@@H](C(=O)N[C@@H]2C(=O)N3C(C(=O)O)=C(CSc4nnnn4C)CS[C@H]23)c2ccc(O)cc2)C(=O)C1=O` reads “inactive”; that for `O=C(CCCn1c(=O)c2sccc2n(CC(=O)NCC2CCCO2)c1=O)NCc1ccco1` (configuration not stated), “inactive”; that for `O=C(Cc1ncc(C(F)(F)F)cc1Cl)Nc1cccc(Br)c1`, “inactive”.

As to `O=C(COC(=O)c1ccccc1)Nc1cccc(S(=O)(=O)N2CCOCC2)c1`, the Potency entry is “inactive”. Consider `Oc1c(Br)cccc1/C=N/Nc1c(F)c(F)c(F)c(F)c1F`, for which the Potency was 20.6 µM (active).

On to `O=C(NCc1nnc(SCC(=O)N2CCCc3ccccc32)o1)c1ccccc1F`, for which the Potency entry was “inactive”. Take `C=CCn1c(=NC(=O)c2ccc(S(=O)(=O)N3CCCC3)cc2)sc2cc(NC(C)=O)ccc21`: the Potency entry was “inactive”.

As for `CSc1ncccc1C(=O)OCC(=O)N1CCOCC1`, the Potency entry was “inactive”.

For the compound `Cc1cc(NC(=O)CN2C(=O)NC(CC(C)C)C2=O)no1` (configuration not stated), the Potency result is “inactive”. In the case of `COc1cc(Cl)c(NC(=O)C(NS(=O)(=O)c2cccs2)C(C)C)c(OC)c1` (configuration not stated), the Potency entry was “inactive”. For the compound `C=CCc1c(C)nc2cc(-c3ccccc3)[nH]n2c1=O`, the Potency result is “inactive”. As to `COc1ccc2[nH]c(=O)c(-c3noc(-c4ccc(F)cc4)n3)cc2c1`, the Potency result was “inactive”. For the compound `COc1cc(NC(=O)CCS(=O)(=O)c2ccc3c(c2)oc(=O)n3C)cc(OC)c1`, the Potency result was “inactive”. Regarding `CCOC(=O)c1ccc(NC(=O)c2c(NCc3cccc(OC)c3)sc3c2CCC3)cc1`, the Potency is 11.6 µM (active). Regarding `CC(=O)N1CCN(CC(C)(C)NS(=O)(=O)c2ccc(C)cc2)CC1`, the Potency entry is “inactive”.

`COc1cc(C#Cc2ccc3cc(CCCO)oc(=O)c3c2)cc(OC)c1`: the Potency was 1.03 µM (active). For `CC(C)=N/N=C1/NC(=O)C(Cc2ccccc2)S1` (configuration not stated), the Potency entry is “inactive”.

With `CC(=O)c1ccc[n+](C(C)CCC(C)[n+]2cccc(C(C)=O)c2)c1` (configuration not stated), the Potency result is “inactive”. Then `CC(C)(O)C1=C[N+](=O)CC=C1`, with “inactive”; and `Cn1cccc1C(=O)Nc1nccs1`, with “inactive”.

With `CCOC(=O)N1CCC(N2Cc3cccc(C(=O)Nc4c(C)cccc4CC)c3C2=O)CC1`, the Potency is 23.1 µM (active). Then `Cc1sc2ncn(CC(=O)NCCCC(=O)NCc3ccc(F)cc3)c(=O)c2c1C`, with “inactive”. Then `CC1C(=O)Nc2ccccc2N1C(=O)c1ccc(F)cc1F` (configuration not stated), with “inactive”; and `Cc1cc2c(=O)n(CC(=O)NCC(=O)Nc3ccc(C(C)C)cc3)cnc2s1`, with “inactive”; and `Cc1ccc(NC(=O)C(C)Sc2nnc(C3CC3)n2C2CC2)cc1S(=O)(=O)N1CCOCC1` (configuration not stated), with “inactive”. `CC(=O)N1CCN(CCN=CC2=C(O)CC(C)(C)CC2=O)CC1`: the Potency result is “inactive”.

For the compound `Cc1ccc(S(=O)(=O)N2CCC(=O)N([C@H](COCc3ccccc3)Cc3ccccc3)CC2)cc1`, the Potency is 18.4 µM (active). Turning to `CC1(C)C=C2[C@H]3CC[C@@H]4[C@@]5(C)CCC(=O)C(C)(C)[C@@H]5CC[C@@]4(C)[C@]3(C)CC[C@@]2(C(=O)O)CC1`, the Potency is 8.2 µM (active). With `CC(=O)NS(=O)(=O)c1ccc(NC(=O)C2C3C=CC(C3)C2C(=O)O)cc1` (configuration not stated), the Potency entry is “inactive”. As to `CC(C)[C@H](NC(=O)OCc1ccccc1)C(=O)OCc1ccccc1`, the Potency entry is “inactive”. The result for `COc1cc(NC(=O)Cn2c(=O)n(Cc3ccco3)c(=O)c3oc4ccccc4c32)cc(OC)c1` reads “inactive”; that for `Cc1cc(C)c(-c2c(O)c3ccccc3n(C)c2=O)c(C)c1`, “inactive”.

For the compound `Cc1cc(C)cc(NC(=O)C(OC(=O)c2ccc(O)cc2)c2ccccc2)c1` (configuration not stated), the Potency entry is “inactive”. Turning to `CCCNC(=O)CN(Cc1ccccc1F)S(=O)(=O)c1ccc(C)cc1`, the Potency entry was “inactive”. Then `Cc1ccnc(SCCn2c(Br)nc3c2c(=O)[nH]c(=O)n3C)n1`, with “inactive”; and `Cc1cc(-c2ccc(C)c(S(=O)(=O)NC(C)Cc3ccco3)c2)on1` (configuration not stated), with “inactive”; and `O=C(CC1C(=O)NCCN1CC(c1ccccc1)c1ccccc1)NCC1CCOCC1` (configuration not stated), with “inactive”.

`Cc1cc2nc(-c3ccc(Cl)cc3)c(Cc3cccc(F)c3)n2c(C)c1Br`: the Potency is 23.1 µM (active).

As for `CCCN(CCC)C(=O)C1c2ccccc2Oc2ccccc21`, the Potency is 25.9 µM (active). As for `Cc1cccc(N(CC(=O)N2CCCC2)S(C)(=O)=O)c1C`, the Potency entry is “inactive”. For `O=C(NCC1CCCO1)c1ccc2ccccc2n1` (configuration not stated), the Potency entry is “inactive”. With `CC(C)(C)CN1CCNC(=O)C1CC(=O)NC1Cc2ccccc2C1` (configuration not stated), the Potency result was “inactive”. Take `Cc1cccc(NS(=O)(=O)c2cc(Cl)ccc2Cl)n1`: the Potency result was “inactive”. As for `Cc1cccc2cc(CN(Cc3nnnn3Cc3ccccc3)C3CCCC3)c(=O)[nH]c12`, the Potency was 12.6 µM (active). With `CC1(c2nnc(Cc3ccccc3)o2)CC(c2ccccc2F)=NO1` (configuration not stated), the Potency entry is “inactive”. As for `C=CCNc1nc(C)nc(OC)n1`, the Potency result was “inactive”. Then `O=C(O)C(=Cc1ccc([N+](=O)[O-])cc1)CCc1ccccc1`, with “inactive”; and `O=S(=O)(c1ccc(F)cc1)N1CCN(C(=S)NCc2ccco2)CC1`, with “inactive”; and `O=C(COC(=O)c1ccc([N+](=O)[O-])cc1Cl)NC(=O)c1ccccc1`, with “inactive”.

The values above are taken from PubChem BioAssay AID686978 (National Center for Advancing Translational Sciences (NCATS), 2013).
